From PubChem BioAssay
Rows were chosen to be rich in hits. Some 3.2% of all compounds tested hit in one or more screens of this group.
GDH-TPI counter-1 – counter-screen for M. tuberculosis FBA inhibitors: GDH-TPI coupled enzymes; inhibition, % at 4.8 µM; hit rate 1.2% among 360,000; AID 588335; GDH-TPI coupled enzyme counterscreen, NADH absorbance; in the data active = inhibition above about 30%;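 note: 0% = DMSO wells and 100% = wells lacking the enzyme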
Mtb betalactam – beta-lactam sensitization of Mtb H37Rv. M. tuberculosis H37Rv growth with meropenem, percent inhibition. inhibition, % at 25 µM. hit rate 0.27% among 330,000. AID 434955; call rule not given here;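 note: growth measured after seven days incubation then overnight dye step; 0% = bacteria only wells and 100% = bacteria with antibiotic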
PriA SSB inh – inhibitors of Klebsiella pneumoniae PriA binding to SSB C-terminal tail | AlphaScreen SSBct-PriA binding, biotinylated peptide | inhibition, % at 33 µM | hit rate 0.6% among 430,000 | AID 1272365; in the data active = inhibition mostly above about 37%, no sharp cut-off; inactive = mostly below about 20%;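 note: plate controls were negative control peptide for no effect and reference peptide for full effect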
Mtb UGM inh – blocks M. tuberculosis UGM enzyme; P9WIQ1; purified UGM, fluorescence polarization probe displacement; inhibition, % at 10 µM; hit rate 0.06% among 320,000; AID 504406; in the data active = inhibition above about 10%, passing the limit was not always enough
Target sequence (P9WIQ1 whole entry, looked up): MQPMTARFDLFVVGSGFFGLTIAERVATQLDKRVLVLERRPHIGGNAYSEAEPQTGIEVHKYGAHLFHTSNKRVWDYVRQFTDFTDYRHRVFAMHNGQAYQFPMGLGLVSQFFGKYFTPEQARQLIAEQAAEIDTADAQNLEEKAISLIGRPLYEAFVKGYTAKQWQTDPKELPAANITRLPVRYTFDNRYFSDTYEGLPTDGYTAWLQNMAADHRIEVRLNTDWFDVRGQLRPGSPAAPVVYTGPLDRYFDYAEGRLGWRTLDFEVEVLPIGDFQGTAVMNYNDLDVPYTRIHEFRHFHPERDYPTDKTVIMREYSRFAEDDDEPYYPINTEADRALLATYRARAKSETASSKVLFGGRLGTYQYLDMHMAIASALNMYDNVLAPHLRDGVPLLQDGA
Rv3671c protease – inhibits the M. tuberculosis serine protease Rv3671c | inhibition, % at 5.96 µM | hit rate 0.048% among 320,000 | AID 2606; in the data active = inhibition above about 38%;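 note: extracellular domain of Rv3671c used as enzyme; 0% = enzyme with DMSO and 100% = no enzyme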
Mtb FBA inh – inhibits M. tuberculosis FBA enzyme; hit rate 2.3% among 360,000; purified M. tuberculosis FBA, fluorescence read-out; P9WQA3; inhibition, % at 1 µM;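 note: 0% = vehicle and 100% = reference inhibitor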
Mtb FBA confirm – confirmation of M. tuberculosis fructose-bisphosphate aldolase inhibitors | hit rate 78% among 5,600 | purified M. tuberculosis FBA, fluorescence read-out | shares compounds with Mtb FBA inh | inhibition, % at 1 µM;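 note: 0% = vehicle wells and 100% = reference inhibitor wells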
GDH-TPI counter-2 – counter-screen for M. tuberculosis FBA inhibitors: GDH-TPI coupled enzyme inhibition. shares compounds with Mtb FBA inh. AID 652141. GDH-TPI coupled enzyme counterscreen, fluorescence. inhibition, % at 1 µM. hit rate 81% among 5,600; in the data active = inhibition above about 10%
Numbers without * were called inactive; i = inactive; ? = inconclusive; · = no result shown; + = active, no number. Cut-off read from the data, not from the text of the source, unless noted: active = inhibition above about 27%; inactive = the rest.

SMILES | GDH-TPI counter-1 | Mtb betalactam | PriA SSB inh | Mtb UGM inh | Rv3671c protease | Mtb FBA inh | Mtb FBA confirm | GDH-TPI counter-2
CC1Oc2ccccc2OC1C(=O)Nc1ccc2c(c1)N(S(=O)(=O)c1ccc(F)cc1)CCC2 (stereo not drawn) | · | · | 4 | · | · | · | · | ·
C#CCOc1ccc(C2C3=C(CCCC3=O)N(CC(=O)O)C3=C2C(=O)CCC3)cc1Br | 3 | -5 | -1 | 0 | -4 | 91* | 153* | 131*
N#Cc1c(-c2ccc(F)cc2)c2c([nH]c1=O)-c1ccccc1OC2 | -8 | -1 | -6 | 1 | 5 | 105* | + | +
CN1C(C(=O)Nc2ncccn2)=C(O)c2ccccc2S1(=O)=O | 21 | -3 | -2 | 0 | · | 5 | · | ·
S=c1nc(-c2ccccc2)n(CCCN2CCOCC2)c2c1CCCC2 | 12 | 2 | 0 | 1 | 2 | 0 | · | ·
CCSC(N)=NN=Cc1cc(C)ccc1O | · | · | -5 | · | · | · | · | ·
CCCc1cc(=O)oc2cc(C)cc(OC(C)C(=O)NCc3cccnc3)c12 (stereo not drawn) | 4 | 2 | 4 | -1 | -4 | 70* | 5 | -3
Cc1ccc(S(=O)(=O)NNC(=O)c2ccccc2-n2cccc2)cc1 | 4 | -4 | -3 | -1 | 11 | 32* | 57* | 52*
COc1ccc(-c2nc(CCl)cs2)cc1OC | 6 | 5 | -6 | -2 | -5 | 72* | 91* | 81*
CCN(CC)S(=O)(=O)c1ccc(-c2cn3ccccc3n2)cc1 | 5 | · | · | · | · | 86* | 158* | 113*
Cc1c(OC(C)C(=O)NCc2ccncc2)ccc2c3c(c(=O)oc12)CCC3 (stereo not drawn) | 12 | 91 | -3 | 0 | 2 | 73* | 83* | 53*
CC(C)c1nn(CC(=O)OCc2ccccc2)c(=O)c2c1cnn2-c1ccc(F)cc1 | · | · | -25 | · | · | · | · | ·
O=C(c1ccccc1Br)N1CCC(Oc2nc3ccccc3s2)CC1 | · | · | -2 | · | · | · | · | ·
NC(=O)C1CCN(c2ncnc3c2c(-c2ccccc2)cn3-c2cccc(Cl)c2)CC1 | · | · | 30 | · | · | · | · | ·
Cc1c(C)c2ccc(OC(C)C(=O)N3CC[C@@]4(O)CCCC[C@H]4C3)cc2oc1=O (stereo partly drawn) | 16 | 0 | -3 | 0 | -7 | 96* | + | +
Cc1cc(C)c2c(N)c(C(=O)Nc3ccccc3Br)sc2n1 | 11 | 0 | -20 | 4 | -5 | 42* | 152* | 117*
COc1ccc(-n2c(N)c(C(=O)NCC3CCCO3)c3nc4ccccc4nc32)c(OC)c1 (stereo not drawn) | 15 | 13 | -25 | 3 | -8 | 104* | 73* | 71*
CCOC(=O)c1[nH]c2ccc(OC)cc2c1NC(=O)CN1CCSCC1 | 7 | 0 | -2 | 3 | 6 | 44* | 68* | 52*
COCCn1cc(C(=O)N2CCCC(C)C2)c2c3ccccc3n(C)c2c1=O (stereo not drawn) | 15 | -1 | -9 | -1 | 0 | 45* | 0 | -5
COc1ccc(-c2nc(C#N)c(NCc3cccnc3)o2)cc1OC | 14 | 3 | -5 | -1 | -3 | 30* | 53* | 39*
Cn1cc(S(=O)(=O)CC(=O)Nc2ccc(Br)cc2)c2ccccc21 | 4 | 0 | -20 | 0 | -1 | 4 | · | ·
COc1ccc(C(=O)NCC2(OC)CCSC2)cc1F (stereo not drawn) | · | · | -14 | · | · | · | · | ·
C[n+]1c(-c2ccccc2)cc(-c2ccc(Cl)cc2)cc1-c1ccccc1 | -5 | -1 | 6 | 0 | -12 | 71* | 79* | 69*
O=c1[nH]c2cc3c(cc2cc1C(c1nnnn1Cc1ccccc1)N1CCCCCC1)OCCO3 (stereo not drawn) | 4 | 1 | -7 | 2 | 3 | 18 | · | ·
Nc1c(C(=O)OCc2ccccc2)c2nc3ccccc3nc2n1Cc1cccs1 | 9 | -4 | -46 | -1 | -71 | 51* | 168* | 150*
SMILES | GDH-TPI counter-1 | Mtb betalactam | PriA SSB inh | Mtb UGM inh | Rv3671c protease | Mtb FBA inh | Mtb FBA confirm | GDH-TPI counter-2
COc1ccc2oc(C(=O)OCC(=O)N3CC(C)OC(C)C3)c(C)c2c1 (stereo not drawn) | -11 | ? | -4 | -2 | 0 | 36* | 25 | 23*
O=C(NCc1ccco1)c1cccn2c(=O)c3sccc3nc12 | 28 | 12 | -7 | 1 | 4 | 13 | · | ·
COc1cccc(-c2cnc3c(NC=O)cc(-c4ccccc4Oc4ccccc4)cn23)c1 | 3 | · | · | · | · | 0 | · | ·
COc1ccc(OC)c(-c2nnc(NC(=O)Cc3ccc(OC)c(OC)c3)s2)c1 | · | · | -7 | · | · | · | · | ·
Cn1c(=O)oc2cc(S(=O)(=O)N3CCCC(C(=O)NCc4ccc5c(c4)OCO5)C3)ccc21 (stereo not drawn) | -9 | -1 | -19 | 1 | 2 | 0 | · | ·
CSc1nc2ccc3nc(Nc4nc5cc6c(cc5s4)OCO6)sc3c2s1 | · | · | 1 | · | · | · | · | ·
CN(C(=O)C(C)(C)C)[C@H]1C[C@H]2c3[nH]c4ccccc4c3CCN2C(=O)[C@H]1CO | 21 | · | · | · | · | 79* | + | +
N=c1c(C(=O)NC2CCCCC2)cc2c(=O)n3ccccc3nc2n1CCc1ccccc1 | -5 | 5 | -17 | 2 | 4 | 47* | 5 | 4
COCCNC(=O)c1nnn(-c2ccccc2)c1CSc1nc(C)cc(C)n1 | · | · | -4 | · | · | · | · | ·
Cc1ccc(-c2nc(=S)c3c(n2CCN2CCOCC2)CC(C)(C)OC3)cc1 | 29 | -14 | -5 | 0 | 5 | 0 | · | ·
CCCc1cc(=O)oc2cc(C)cc(OC(C)C(=O)NCC3CCC(C(=O)O)CC3)c12 (stereo not drawn) | -5 | -6 | -5 | -1 | -6 | 69* | 70* | 46*
O=C(NCc1ccc(Cl)cc1)c1ccc2ccccc2n1 | -2 | 2 | -40 | 0 | -6 | 65* | 137* | 118*
CC(=NNC(=O)CSc1nc(C)cc(C)n1)c1ccc([N+](=O)[O-])cc1 | · | · | -5 | · | · | · | · | ·
COc1ccc(OC)c(-c2ccc(=O)n(CCN3CCCCC3)n2)c1 | · | · | -7 | · | · | · | · | ·
CC1(C)C2CC=C(C=NNC(=O)c3ccccc3O)C1C2 (stereo not drawn) | · | · | -13 | · | · | · | · | ·
CCN(C(=O)c1ccc2c(OC)n(CC)nc2c1)c1ccc(OC)cc1 | 3 | 2 | 2 | 1 | 1 | 31* | -3 | -5
Cc1nc(C(=O)O)cc2c1[nH]c1ccccc12 | 15 | -1 | -8 | -1 | 2 | 85* | + | +
COc1ccc2c(c1)c1ncn(CCc3ccccc3)c(=O)c1n2C | 16 | 54 | -14 | -2 | -19 | 105* | 106* | 91*
CCCC(=O)NC(N)=Nc1nc2ccccc2o1 | · | · | -18 | · | · | · | · | ·
S=c1[nH]nc(-c2ccccc2)n1Cc1ccccc1 | 15 | -8 | 7 | 1 | 4 | 2 | · | ·
CSc1nnc(-c2cccn(Cc3cccc(Cl)c3)c2=O)o1 | 1 | -4 | -12 | -1 | 1 | 87* | + | +
CCCS(=O)(=O)N1CCCc2ccc(NS(=O)(=O)C3CCCCC3)cc21 | · | · | -4 | · | · | · | · | ·
NC(=O)CCn1c2ccccc2c2ccccc21 | 2 | -9 | -2 | 2 | 3 | 1 | · | ·
C=CCOc1cccc(CNc2cccc(C(=O)O)c2)c1 | 7 | 0 | -10 | 3 | 13 | 28* | 2 | 6
